High-throughput results deposited in PubChem by National Center for Advancing Translational Sciences (NCATS).
Hits are enriched below; roughly 2.9% of the tested compounds scored in any of these assays.
Nrf2 ARE act: activates Nrf2 signaling; hit rate 0.31% among 410,000; AID 624171; Potency, µM (series often up to 46.1 µM), without a hit: top-dose activation, most hits filed as activators; AREc32 ARE-luciferase reporter (MCF7-derived line), luminescence, 24 h; further: % of control where 0% means no effect; nearly all actives have a fitted effect of over 65% in size
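Luciferase luminescence (Steady-Glo, 30 min at room temperature) served as the read-out of ARE activation in AREc32 cells treated with compounds for 24 hr at 37 deg C.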
Nrf2 inh: blocks Nrf2 signaling; A549 ARE-Fluc reporter, luciferase luminescence, 18-24 h; Potency, µM (doses to about 46 µM), for the others: at the top dose activity change, negative = inhibition, actives largely listed as inhibitors; hit rate 2.1% among 360,000; further: on the % scale 0 is the no-effect control and ±100 the full control effect; nearly all actives have a fitted effect of over 60% in size
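Reporter: ARE-Fluc in A549. Exposure: 18-24 h, 37 °C, 5% CO2, 5% FBS OPTI-MEM. Readouts: fluorescent cytotoxicity (CellTiter-Fluor), then luminescent Nrf2 signal after BugLite.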
A549 tox-1: A549 cytotoxicity, counter-screen for Nrf2 inhibitors. AID 504648. Potency, µM (doses to about 46 µM), inactives show top-dose activity change, negative = cytotoxicity, actives largely listed as inhibitors. hit rate 0.16% among 390,000. A549 ARE-Fluc cells, CellTiter-Fluor viability, 18-24 h; further: on the % scale 0 is the no-effect control and ±100 the full control effect
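A549 ARE-Fluc cells in 5% FBS OPTI-MEM, 5000 cells/well, rested 2 h then exposed to compounds in concentration-response for 18-24 h at 37 °C. Viability by CellTiter-Fluor fluorescence (Ex 405/Em 525) after 30 min; luciferase luminescence (BugLite, 15 min, RT) read afterwards.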
S2 tox: cell viability loss in ATXN counter-screen. S2 cells (HEK-293 line with an ATXN2-luciferase reporter) viability, CellTiter-Fluor protease fluorescence, 24 h. Potency, µM (series often up to 56.7 µM), hits mostly cytotoxic. hit rate 0.49% among 400,000; further: nearly all actives have a fitted effect of over 40% in size
ATXN2 expr inh: ATXN2 expression inhibition; HEK-293 ATXN2-luciferase reporter, luminescence, 24 h; Potency, µM (highest dose often 57 µM), inactives show at the top dose activity change, negative = inhibition, most hits filed as inhibitors; hit rate 0.72% among 360,000; AID 1745845; further: on the % scale 0 is the no-effect control and ±100 the full control effect; nearly all actives have a fitted effect of over 55% in size
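qHTS (up to 57 uM final) was run with 24 h compound exposure of reporter cells at 37 °C. Each well was multiplexed: SteadyGlo luminescence measured ATXN2-luciferase expression after a fluorogenic Gly-Phe-AFC viability readout (25 uM final).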
FLuc counter 3: firefly luciferase inhibition, Nrf2 hit validation; shares compounds with Nrf2 inh; purified firefly luciferase, luminescence inhibition; Potency, µM (highest dose often 57.5 µM), for the others: at the top dose activity change, negative = inhibition, hits mostly inhibitors; hit rate 4% among 1,400; AID 720522; further: on the % scale 0 is the no-effect control and ±100 the full control effect; nearly all actives have a fitted effect of over 65% in size
Target sequence (P08659 whole entry, looked up): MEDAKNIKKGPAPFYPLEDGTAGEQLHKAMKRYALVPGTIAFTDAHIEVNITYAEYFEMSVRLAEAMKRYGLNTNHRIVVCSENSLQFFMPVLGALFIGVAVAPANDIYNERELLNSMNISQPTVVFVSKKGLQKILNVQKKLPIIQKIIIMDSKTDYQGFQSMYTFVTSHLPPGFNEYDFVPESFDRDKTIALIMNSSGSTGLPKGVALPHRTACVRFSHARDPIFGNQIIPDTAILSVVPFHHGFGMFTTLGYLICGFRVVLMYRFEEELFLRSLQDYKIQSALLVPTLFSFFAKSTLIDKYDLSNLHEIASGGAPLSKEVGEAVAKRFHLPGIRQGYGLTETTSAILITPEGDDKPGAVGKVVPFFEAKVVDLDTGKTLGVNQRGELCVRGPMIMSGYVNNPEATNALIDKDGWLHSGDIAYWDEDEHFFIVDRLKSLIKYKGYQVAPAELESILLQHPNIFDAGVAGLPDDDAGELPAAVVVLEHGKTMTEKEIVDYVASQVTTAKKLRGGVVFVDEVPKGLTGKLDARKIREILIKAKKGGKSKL
A549 tox-2: A549 cytotoxicity, Nrf2 inhibitor counterscreen; shares compounds with Nrf2 inh; A549 ARE-Fluc cells, cytotoxicity counterscreen; Potency, µM (top dose mostly 46.1 µM), without a hit: top-dose activity change, negative = cytotoxicity, hits mostly inhibitors; hit rate 2% among 1,400; AID 720523;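 further: cells exposed to compounds for 18 to 24 hours; on the % scale 0 is the no-effect control and ±100 the full control effect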
ARE-Fluc inh: reduces Nrf2 ARE reporter signal in A549 cells; A549 ARE-firefly luciferase reporter, luminescence; shares compounds with Nrf2 inh; Potency, µM (series often up to 46.1 µM), for inactives: top-dose activity change, negative = inhibition, most hits filed as inhibitors; hit rate 74% among 1,400; further: on the % scale 0 is the no-effect control and ±100 the full control effect; nearly all actives have a fitted effect of over 65% in size
The depositor's hits bear a star; i = inactive; ? = inconclusive; . = no result shown; [ ] = another dose, or the depositor's remark. The call rests on the fitted dose curve; in most records, active means well fitted curve in the direction sought with a large enough effect; inconclusive means small, poorly fitted or top-dose-only effect, or another doubt; inactive means no such curve, though single readings can be large; an effect the other way counts as inactive or inconclusive. Potency means the concentration at half of the fitted maximal effect.

SMILES	Nrf2 ARE act	Nrf2 inh	A549 tox-1	S2 tox	ATXN2 expr inh	FLuc counter 3	A549 tox-2	ARE-Fluc inh
Cc1ccccc1SCC(=O)N1CCN(c2ccc(C(F)(F)F)cn2)CC1	1%	3.7µM*	-1%	i	?	-1%	-4%	?
COc1cc(C2CC(=O)Nc3cc4c(cc32)OCCO4)cc(Br)c1OC (stereo unspecified)	0%	?	2%	.	.	.	.	.
CCOC(=O)c1sc(NC(=O)c2cc(-c3ccc(C)cc3)nc3ccccc23)c(C#N)c1C	0%	22%	1%	i	9%	.	.	.
Cc1nn(C)c(C)c1CN(Cc1nc(CCC(C)C)no1)C(C)C	0%	1.3µM*	-9%	?	-26%[11.3 µM]	-2%	-2%	?
CCCCCCCCCCCCCCCC[N+](C)(C)CCl	-2%	-6%	0%	?	-16%	.	.	.
O=C(CC(c1ccccc1)c1cc(Br)ccc1O)NCCN1CCOCC1 (stereo unspecified)	0%	-12%	8%	i	-5%	.	.	.
O=C1NC(=S)NC1=Cc1ccco1	3%	-4%	-1%	i	-4%	.	.	.
O=C(O)CCSc1nc2ccccc2n1-c1ccccc1	0%	5.8µM*	-3%	?	-4%	-1%	3%	5.8µM*
CCc1cccc(NC(=O)C2Cc3ccccc3N2C(=O)c2ccccc2)c1 (stereo unspecified)	-1%	.	7%	i	1%	.	.	.
COc1ccc(C(=O)CC(=O)c2ccccc2)cc1	1%	?	0%	i	80%	.	.	.
Cc1cc(/C=C\c2ccc3cc(N(C)C)ccc3[n+]2C)c(C)n1-c1ccccc1	-1%	1.2µM*	5.8µM*	4µM*	1µM*	?	7.3µM*	1.3µM*
CC1(C)CC2CC(C)(CN2S(=O)(=O)c2ccc(C(=O)Nc3ccc(Cl)c(S(=O)(=O)N4CCOCC4)c3)cc2)C1 (stereo unspecified)	1%	5.2µM*	-11%	i	-18%	-1%	-11%	7.3µM*
COc1cc(=O)n2c(c1C(=O)NC(C)c1ccco1)CCN(C(=O)c1cc(C)cc(C)c1)CC2 (stereo unspecified)	.	.	.	i	.	.	.	.
COc1ccccc1C1CN(Cc2cccc(O)c2)Cc2ccccc2O1 (stereo unspecified)	.	.	.	i	.	.	.	.
COc1ccccc1CCNc1ncnc2nc[nH]c12	.	?	4%	.	.	.	.	.
COc1c(/C=N/Nc2ccc([N+](=O)[O-])cc2[N+](=O)[O-])c(C)nn1-c1ccccc1	0%	-17%	-9%	?	?	.	.	.
CCC[C@@H]1C[C@@H](C(=O)N[C@@H]([C@H]2O[C@H](SC)[C@H](O)[C@@H](O)[C@H]2O)[C@H](C)Cl)N(C)C1	.	.	.	i	.	.	.	.
Cc1ccc(-n2c(=O)c3c(c4cc(C)ccc4n3C)n(CC(=O)NCCC3=CCCCC3)c2=O)cc1	1%	27%	0%	i	-5%	.	.	.
COc1cc(OC)c(OC)cc1CNC(=O)c1cccc(S(=O)(=O)N2CCc3ccccc3C2)c1	-1%	7.3µM*	-17%	?	?	2%	-9%	5.8µM*
Cc1ccc(C(=O)Nc2cnn(-c3ccc(C(=O)NCc4nc(-c5ccccc5)n[nH]4)cc3)c2)c(C)c1	.	.	.	i	.	.	.	.
CC(=O)c1cccc(NS(=O)(=O)c2ccc(NC(=O)N3CCCCC3)cc2)c1	0%	8.2µM*	-13%	?	-18%	0%	-3%	15µM*
CN(C)c1ccc(CNc2nc(-c3ccco3)nn2S(=O)(=O)c2ccc3ccccc3c2)cc1	3%	3%	-2%	i	5%	.	.	.
COc1cc2c(NC3CCN(C(C)C)CC3)nc(N3CCCN(C)CC3)nc2cc1OCCCN1CCCC1	.	.	.	.	.	-2%	?	1.5µM*
CCNC(=S)NNC(=O)C(c1ccccc1)c1ccccc1	0%	5%	-2%	i	-5%	.	.	.
Cc1cccc(Oc2nc3c(C)cccn3c(=O)c2/C=C(\C#N)c2nc3ccccc3[nH]2)c1	9%	.	15%	i	2%	.	.	.
SMILES	Nrf2 ARE act	Nrf2 inh	A549 tox-1	S2 tox	ATXN2 expr inh	FLuc counter 3	A549 tox-2	ARE-Fluc inh
CCOc1ccccc1NC(=O)c1cnc2n(c1=O)CCS2	0%	-23%	-5%	i	-15%	.	.	.
CN1/C(=C\C=[N+](C)c2ccccc2)C(C)(C)c2ccccc21	2%	0.82µM*	9.2µM*	11µM*	7.1µM*	2%	?	1.2µM*
COc1ccc(CCNC(=O)CCc2c(C)nc3cc(-c4ccccc4)nn3c2C)cc1OC	-3%	?	-12%	i	?	.	.	.
Fc1ccc2[nH]c3c(N4CCc5ccccc5C4)ncnc3c2c1	4%	7.3µM*	?	?	?	-15%	-16%	.
Cc1cc(C(=O)COC(=O)c2ccc(N)c([N+](=O)[O-])c2)c(C)n1-c1ccc2c(c1)OCO2	6%	5.8µM*	-11%	?	.	-6%	-4%	?
CC(=O)C1(O)CCC2C3CC(C)C4=CC(=O)C=CC4(C)C3(F)C(O)CC21C (stereo unspecified)	0%	0.033µM*	-6%	i	-10%	2%	-1%	0.065µM*
O=C(Nc1ccc(Oc2ccccc2)cc1)c1cnc2n(c1=O)CCS2	-1%	?	-3%	i	4%	-15%	-2%	2.3µM*
O=C(c1cc2nc(-c3ccc(F)cc3)cc(C(F)(F)F)n2n1)N1CCCCC1c1cccnc1 (stereo unspecified)	5%	4.6µM*	?	?	?	-26%	-26%	6.5µM*
CCc1ccccc1OCC(=O)Nc1nc(-c2cccnc2)cs1	5%	7.3µM*	?	?	?	-19%	?	?
Cc1cc2c(s1)c1cnn(Cc3c(F)c(F)c(C)c(F)c3F)c(=O)c1n2C	.	10%	-4%	.	.	.	.	.
O=C(Nc1ccc(F)cc1)c1ccc(Cn2nc(N3CCN(c4ccccc4)CC3)ccc2=O)o1	-1%	8.2µM*	?	.	.	-13%	-28%	2.6µM*
Cn1c(NC(=O)c2cccs2)cc(=O)n(C)c1=O	10%	10%	-4%	i	3%	.	.	.
CC1C(=O)N(Cc2ccccc2F)c2ccccc2N1C(=O)c1c(F)cccc1F (stereo unspecified)	0%	?	1%	i	?	.	.	.
CC(=O)c1ccc(S(=O)(=O)N2CCN(CCOc3ccc(Br)cc3)CC2)cc1	1%	4.1µM*	?	?	?	0%	-8%	5.8µM*
COc1ncnc2c1sc1nc(-c3ccccc3)c3c(c12)CCCC3	0%	2%	3%	i	-8%	.	.	.
